Our source for the fluorescence (KMESF) values is PubChem BioAssay AID1776 (NMMLSC, 2009).

Structures are written as SMILES. The whole screen tested about 190,000 compounds, of which about 490 (0.26%) were called active. This is one part of a sample in which actives are shown more often than they occur. Rule as the data show it: active = fluorescence above about 89; inactive = the rest.

The nature of this assay: compound fluorescence on glutathione beads, profiling panel, artefact control, biophysical, 488/530 nm, flow cytometry (AID 1776).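 Also: glutathione beads carrying GST-tagged Bcl family fusion proteins plus one bare bead set; values are compound well signal with DMSO vehicle wells as background.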 The conditions noted are these: GSH beads flow cytometry, compound fluorescence 488/530 nm; at 10 µM; stronger effect = higher value.
For the molecule `CCOC(=O)Cc1csc(NC(=O)Nc2ccccc2)n1`, the fluorescence (KMESF) is 13 (inactive). For `CCS(=O)(=O)c1ccc(C(=O)NC)c(Cl)c1Cl`, the fluorescence (KMESF) is 12 (inactive). The value for `Cc1cccc(C(=O)OCC(=O)Nc2sc3c(c2C#N)CCC3)c1` was 5 (inactive); that for `O=C(CC12CC3CC(CC(C3)C1)C2)NCc1ccco1` was 15 (inactive); that for `O=C(CSc1ccc([N+](=O)[O-])cn1)Nc1ccc(N2CCOCC2)cc1` was 16 (inactive). The value for `Cc1ccc(S(=O)(=O)NCCC(c2ccccc2)c2ccccc2)cc1C(=O)O` was 12 (inactive). Consider `CC1CN(C(=O)CN2C(=O)NC(C)(c3ccccc3)C2=O)CC(C)O1` (centres undefined), for which the fluorescence (KMESF) is 263 (active).

`Cc1cc(NC(=O)CN2C(=O)NC(CCc3ccccc3)C2=O)no1` (centres undefined): the fluorescence (KMESF) was 13 (inactive). Under `Cc1ccc2nc3n(c(=O)c2c1)CCC3` stands 45 (inactive); under `CC1CN(C(=S)SCC(=O)c2ccccc2)CC(C)O1` (centres undefined), 18 (inactive). With `Nc1nc(SCC(=O)NN(c2ccccc2)c2ccccc2)n[nH]1`, the fluorescence (KMESF) is 7 (inactive). The value for `O=C(O)Cc1ccc(-c2ccccc2)cc1` was 21 (inactive); that for `COc1cc(OC)c(C(=O)N2CCCC2)cc1OC` was 10 (inactive); that for `CCOC(=O)C1=C(C)NC(=O)NC1c1ccccc1` (centres undefined) was 17 (inactive). Take `O=c1c2c(nc3n1CCCCC3)sc1c(O)cccc12`: the fluorescence (KMESF) was 8 (inactive). With `CC1=C(C)CC(C(=O)NNC(=O)c2csc3c2CCC(C(C)(C)C)C3)C(C(=O)O)C1` (centres undefined), the fluorescence (KMESF) is 10 (inactive).

Turning to `CCC(C)c1ccc(NC(=S)NCc2ccccn2)cc1` (centres undefined), the fluorescence (KMESF) is 13 (inactive). For the molecule `OCCC#Cc1ccc(CN2CCN(Cc3ccsc3)C(CCO)C2)cc1` (centres undefined), the fluorescence (KMESF) was 10 (inactive). Under `COc1ccccc1-n1c(=S)[nH]c2c(sc(=S)n2-c2ccc(C)cc2C)c1=O` stands 25 (inactive); under `O=c1c([N+](=O)[O-])cccn1Cc1ccc(F)cc1Cl`, 14 (inactive). The value for `O=C(NCC1CCCCC1)c1cc(S(=O)(=O)N2CCCCC2)ccc1N1CCOCC1` was 10 (inactive); that for `CCOC(=O)C1CCN(c2ccc(C(=O)O)cc2[N+](=O)[O-])CC1` was 14 (inactive). Under `O=C(Nc1cc(Cl)cc(Cl)c1)C(NCCCO)c1ccccc1` (centres undefined) stands 18 (inactive). `Cc1cc(NS(=O)(=O)c2ccc(NC(=S)NC(=O)c3ccc(F)cc3Cl)cc2)no1`: the fluorescence (KMESF) was 12 (inactive).

Turning to `COc1ccc(CCNC(=O)CCn2c(=O)c3ccccc3n(CC(=O)NCC3CCCO3)c2=O)cc1OC` (centres undefined), the fluorescence (KMESF) is 70 (inactive). With `CN(C)CC(C)(C)CNC(=O)c1cc(Br)cc(Br)c1O`, the fluorescence (KMESF) is 12 (inactive). Take `Cc1cccc(Oc2c([N+](=O)[O-])c(=O)n(C)c3ccccc23)c1`: the fluorescence (KMESF) was 55 (inactive). With `O=C(CC1Nc2ccccc2NC1=O)Nc1ccccc1NC(=O)CC1Nc2ccccc2NC1=O` (centres undefined), the fluorescence (KMESF) is 13 (inactive). For `Cc1cc(=O)[nH]c(SCc2cc(Cl)ccc2OC(F)F)n1`, the fluorescence (KMESF) was 270 (active).
